Assay results reported in PubChem BioAssay.
Active and inactive are the calls of the source.

target: Dihydroorotate dehydrogenase (quinone), mitochondrial (Plasmodium falciparum (isolate 3D7)) (UniProt Q08210); assay: inhibition of P. falciparum DHODH – biochemical, C-terminal His tag, absorbance 600 nm, primary screen (AID 1175); conditions: PfDHODH enzyme, DCIP absorbance 600 nm; higher = more signal, called active from +8 up or from −8 down;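 also: recombinant parasite enzyme with a five histidine tag at its C terminus; test concentration not given here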
Sequence (Q08210 whole entry, looked up): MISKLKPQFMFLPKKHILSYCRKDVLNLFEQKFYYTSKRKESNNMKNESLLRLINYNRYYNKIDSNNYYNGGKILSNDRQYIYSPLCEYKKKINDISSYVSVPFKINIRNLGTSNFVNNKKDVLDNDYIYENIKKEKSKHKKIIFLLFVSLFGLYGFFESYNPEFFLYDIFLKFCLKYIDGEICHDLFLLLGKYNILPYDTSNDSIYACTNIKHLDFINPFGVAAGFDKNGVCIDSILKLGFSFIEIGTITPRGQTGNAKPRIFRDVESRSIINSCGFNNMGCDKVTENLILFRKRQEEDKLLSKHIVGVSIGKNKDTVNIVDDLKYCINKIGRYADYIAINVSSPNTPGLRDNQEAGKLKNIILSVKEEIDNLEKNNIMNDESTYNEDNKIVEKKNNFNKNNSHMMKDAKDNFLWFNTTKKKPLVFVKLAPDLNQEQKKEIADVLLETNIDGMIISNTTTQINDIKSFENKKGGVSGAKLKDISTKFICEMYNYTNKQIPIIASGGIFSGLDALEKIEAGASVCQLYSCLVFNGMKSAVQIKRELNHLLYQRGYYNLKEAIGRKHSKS

| SMILES | composite z-score |
| --- | --- |
| CC(C)c1ccc(NN2C(C(O)c3ccc4c(c3)OCO4)C=CC3C(=O)N(c4ccccc4)C(=O)C32)cc1 (stereo not given) | -0.0797 (inactive) |
| CN1C(=O)[C@@]2(CCC(=O)OC(C)(C)C)N=C(c3ccc(OCCCO)cc3)O[C@H]2c2ccccc21 | -0.281 (inactive) |
| COC(=O)[C@@]1(Cc2ccc(F)cc2)[C@@H]2C(=CC(=O)[C@H]2CC(=O)C(=O)N(C)C)CN1C(=O)c1ccccc1 | 0.354 (inactive) |
| O=C(CS)NCCCCCNC(=O)[C@H]1C[C@H]2C(=O)N3CCC[C@H]3C(=O)N2[C@H]1c1cccc(OCCO)c1 | 0.274 (inactive) |
| C=CCOC(=O)[C@H]1[C@@H]2C(=O)O[C@@H](c3ccccc3)[C@@H](c3ccccc3)N2[C@@H](c2ccc(OCCOC(=O)[C@H]3C[C@H]4C(=O)N[C@@H](Cc5ccccc5)C(=O)N4[C@H]3c3ccc(O)cc3)cc2)[C@]12C(=O)Nc1ccccc12 | -0.869 (inactive) |
| COc1ccc([Si](C)(C)[C@@H]2[C@@H](CCO)O[C@]3(C(=O)N(Cc4ccc(NC(C)=O)cc4)c4ccccc43)[C@H]2C)cc1 | -1.34 (inactive) |
| CCCCCN1CC=CC23O[C@@H]4C=CCOC(=O)[C@@H]4[C@H]2C(=O)N(CCCCCCO)[C@@H]3C1=O (stereo not given in full) | -0.473 (inactive) |
| COC(=O)C1(C)C=C2C(=C(c3ccccc3)C(=O)C2C)CN1 (stereo not given) | -0.784 (inactive) |
| CC(C)N1CC=CC23O[C@@H]4C=CCCOC(=O)C4[C@H]2C(=O)N(CCCCCCO)[C@@H]3C1=O (stereo not given in full) | -0.0439 (inactive) |
| COc1ccc([Si](C)(C)[C@H]2[C@H](CCO)O[C@@]3(C(=O)N(Cc4cccc(NC(=O)[C@H](C)O)c4)c4ccccc43)[C@@H]2C)cc1 | 1.35 (inactive) |
| COc1ccc(CCNC(=O)[C@@H]2c3ccccc3C(=O)N(c3ccc(C)cn3)[C@H]2c2ccc(CO)cc2)cc1 | -0.204 (inactive) |
| C=CCNC(=O)[C@H]1[C@@H]2C(=O)O[C@@H](c3ccccc3)[C@@H](c3ccccc3)N2[C@@H](c2ccc(O)cc2)[C@]12C(=O)N(C(=O)OCCOC)c1ccc(C#CC3=CCCCC3)cc12 | -0.629 (inactive) |
| [N-]=[N+]=NCc1ccccc1[C@@H]1OC(c2ccc(OCCCO)cc2)=N[C@]1(Cc1ccccc1)C(=O)N1CCOCC1 | -0.0859 (inactive) |
| CC(C)C[C@@H]1NC(=O)[C@H]2C[C@@H](C(=O)NCCCCCCN(C)C)[C@@H](c3cccc(OCCO)c3)N2C1=O | 0.344 (inactive) |
| C=C(/C(=C/C[C@@H](OC(=O)c1ccncc1)c1ccc(OCCO)cc1)c1cnc2ccccc2c1)C(C)C | -10.5 (active) |
| CS(=O)(=O)CCOC(=O)C1=CC(CCCO)=CC(c2cccs2)N(Cc2cccc(OC(F)(F)F)c2)C=C1C(=O)OCCS(C)(=O)=O (stereo not given) | -0.407 (inactive) |
| COCCCNC(=O)[C@]1(CCC(=O)OC(C)(C)C)N=C(c2ccc(OCCCO)cc2)O[C@@H]1c1ccccc1N=[N+]=[N-] | 0.08 (inactive) |
| Cc1ccc(C2CC=C(C(=O)O)CN2S(=O)(=O)c2ccc(C)cc2)cc1 (stereo not given) | 1.23 (inactive) |
| O=C1O[C@@H](c2ccccc2)[C@@H](c2ccccc2)N2[C@@H](c3ccc(OCCO)cc3)[C@]3(C(=O)Nc4ccccc43)[C@@H](C(=O)N3CCN(c4ncccn4)CC3)[C@H]12 | -2.37 (inactive) |
| COCCOC(=O)N1C(=O)[C@@]2(c3cc(C#CCNC(N)=O)ccc31)[C@H](c1ccccc1OCCO)N1[C@H](c3ccccc3)[C@H](c3ccccc3)OC(=O)[C@H]1[C@@H]2C(=O)N1CCN(c2ncccn2)CC1 | -1.48 (inactive) |
| COCCOC(=O)N1C(=O)[C@@]2(c3cc(C#Cc4ccc(OC)cc4)ccc31)[C@H](C(=O)N1CCN(c3ncccn3)CC1)[C@H]1C(=O)O[C@H](c3ccccc3)[C@H](c3ccccc3)N1[C@@H]2c1ccc(OCCO)cc1 | -1.62 (inactive) |
| CN(C)CCCNC(=O)[C@@H]1c2ccccc2C(=O)N(Cc2cc(F)cc(C(F)(F)F)c2)[C@H]1c1ccc(CO)cc1 | 0.0999 (inactive) |
| CCCNC(=O)[C@@H]1c2ccccc2C(=O)N(c2ccc(C)cn2)[C@H]1c1ccc(CO)cc1 | -0.165 (inactive) |
| CN1C(=O)C2C=CC(C(O)c3ccc(I)cc3)N(NC(=O)OC(C)(C)C)C2C1=O (stereo not given) | 0.0247 (inactive) |
| COC(=O)c1c(CC[C@@H](CO)NC(=O)N[C@H](Cc2ccccc2)Cn2cc(-c3ccccc3N)nn2)oc(C(C)=O)c1C(=O)OC | -0.433 (inactive) |
